Laboratory results reported in PubChem BioAssay (Tox21).
Records with an inconclusive call do not appear. The source made the active and inactive calls. Unless noted, the call rests on the fitted dose curve; in most records, active means well fitted curve in the direction sought with a large enough effect in the repeat runs; inconclusive means weak or mixed curves; inactive means no such curve, though single readings can be large; an effect the other way counts as inactive or inconclusive.

Tests used:
[1] = qHTS assay to identify small molecule agonists of the vitamin D receptor (VDR) signaling pathway - cell viability counter screen (AID 743224); further: series mostly up to about 63 µM; nearly all actives have a fitted effect of over 50% in size
In short: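 Plated VDR-bla cells (4 h, 37C) received compound, incubated 16 h, then LiveBLAzer substrate 2 h RT; CellTiter-Glo added afterwards, luminescence read at 30 min.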

[2] = qHTS assay to identify small molecule antagonists of the vitamin D receptor (VDR) signaling pathway - cell viability counter screen (AID 743225); further: nearly all actives have a fitted effect of over 50% in size
In short: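 Cytotoxicity toward the VDR-bla HEK 293T line was scored by ATP-based CellTiter-Glo luminescence, read in the wells already used for the beta-lactamase readout after 16 h compound treatment under 3 nM 1-alpha,25-dihydroxyvitamin D3 stimulation.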

[3] = qHTS assay to identify small molecule agonists of the NFkB signaling pathway - cell viability counter screen (AID 1159515; calls by dose curve; further: series mostly up to about 61 µM; nearly all actives have a fitted effect of over 55% in size)
In short: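 Using the same wells as the NFkB reporter read, ME-180 NFkB-bla cells given compounds for 5 hr were assessed for viability via CellTiter-Glo, with luminescence taken after a 30 min room-temperature incubation.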

[4] = qHTS assay to identify small molecule agonists of the endoplasmic reticulum stress response signaling pathway (AID 1159516; active means well fitted activation curve with a large enough effect in the signal ratio in the repeat runs, not every such curve was filed as active; the % refers to the signal ratio)
In short: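 An ESRE-bla HeLa cell assay: compounds were pin-transferred from DMSO onto overnight-plated cells and left 5 hr at 37 C. Substrate was then loaded for 2 hr at room temperature before reading fluorescence at 460 nm and 530 nm.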

[5] = qHTS assay to identify small molecule antagonists of the retinoid-related orphan receptor gamma (ROR-gamma) signaling pathway - cell viability counter screen (AID 1159520); further: nearly all actives have a fitted effect of over 50% in size
In short: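 Tet-on ROR gamma CHO cells were given compounds for 2 hr, then doxycycline hyclate at 1 uM final, and incubated 16 hr at 37 C. Viability was measured as ATP content by CellTiter-Glo luminescence.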

[6] = biological target: Nuclear receptor ROR-gamma (Homo sapiens) (UniProt P51449); assay: qHTS assay to identify small molecule antagonists of the retinoid-related orphan receptor gamma (ROR-gamma) signaling pathway (AID 1159521;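 further: CHO cells with doxycycline inducible ROR-gamma driving an RORE luciferase reporter; top concentration of the series differs between compounds; nearly all actives have a fitted effect of over 50% in size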)
In short: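 Readout: ONE-Glo luciferase luminescence, 30 min at room temperature. System: Tet-on RORγ CHO, RORE-LUC. Sequence: compound 2 h, doxycycline 1 uM final, 16 h at 37 C.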

[7] = qHTS assay to identify small molecule agonists of the AP-1 signaling pathway - cell viability counter screen (AID 1159525; calls by dose curve; further: nearly all actives have a fitted effect of over 55% in size)
In short: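 AP-1-bla ME-180 cells in Opti-MEM with 0.5% dialyzed FBS, compound exposure 5 h at 37 C in 15-point titration. Viability read in the same wells as ATP content by CellTiter-Glo luminescence, normalised to tetra-n-octylammonium bromide and DMSO controls.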

[8] = qHTS assay to identify small molecule agonists of the AP-1 signaling pathway (AID 1159526; calls by dose curve)
[9] = biological target: Retinoic acid receptor RXR-alpha (Homo sapiens) (UniProt P19793); assay: qHTS assay to identify small molecule agonists of the RXR signaling pathway (AID 1159527; calls by dose curve; further: nearly all actives have a fitted effect of over 35% in size)
Retinoic acid receptor RXR-alpha (Homo sapiens), sequence (P19793 whole entry, looked up): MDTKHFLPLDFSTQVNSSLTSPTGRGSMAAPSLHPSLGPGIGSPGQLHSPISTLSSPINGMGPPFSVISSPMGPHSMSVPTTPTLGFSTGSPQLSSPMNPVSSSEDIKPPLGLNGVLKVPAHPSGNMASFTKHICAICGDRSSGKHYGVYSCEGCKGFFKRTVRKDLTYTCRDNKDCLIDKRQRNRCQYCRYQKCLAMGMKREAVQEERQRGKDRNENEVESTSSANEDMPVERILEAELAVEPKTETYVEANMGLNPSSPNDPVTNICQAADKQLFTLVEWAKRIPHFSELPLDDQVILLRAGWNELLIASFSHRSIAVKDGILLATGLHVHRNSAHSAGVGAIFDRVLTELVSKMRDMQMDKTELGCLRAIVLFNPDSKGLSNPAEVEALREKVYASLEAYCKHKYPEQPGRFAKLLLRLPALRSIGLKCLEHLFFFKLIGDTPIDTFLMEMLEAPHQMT
In short: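 Reporter activation is measured as beta-lactamase activity via FRET substrate cleavage (emission 460/530 nm) in HEK 293T cells expressing an RXR-alpha-driven bla construct, following 16 hr compound exposure at 37 C.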

Measured: Potency

C=CC(=C)C
inactive: [1] | [2] | [3] | [4] | [5] | [6] | [7] | [8] | [9]

CN1C2CCC(C)(C)C1CC(OC(=O)C(O)(c1cccs1)c1cccs1)C2 (centres undefined)
inactive: [1] | [2] | [3] | [4] | [5] | [6] | [7] | [8] | [9]

Nc1ccccc1-c1ccccc1
inactive: [1] | [2] | [3] | [4] | [5] | [6] | [7] | [8]

Cc1c([N+](=O)[O-])cc2c(c1[N+](=O)[O-])C(C)(C)CC2(C)C
inactive: [2] | [3] | [4] | [5] | [7]

COc1nc(C)nc(NC(=O)NS(=O)(=O)c2ccccc2Cl)n1
inactive: [1] | [2] | [3] | [4] | [5] | [6] | [8] | [9]
